Experimental data from ChEMBL document CHEMBL4513216, “Probing the Open Global Health Chemical Diversity Library for Multistage-Active Starting Points for Next-Generation Antimalarials” (ACS Infect Dis, 2020).
The campaign covered roughly 69,000 compounds. About 8,600 (12%) showed an effect of 50% or more. The sample as a whole holds a higher share of strong results than the screen did.

Each compound was assayed on Plasmodium berghei (assay: Screen against P. berghei liver stage (PbLuc), transformed with Luciferase, at 10uM). Details: tested at 10 uM.
Assay type: functional, HepG2

SMILES | INHIBITION [%]
O=C1CCC2(CCN(Cc3nccs3)CC2)CN1CCCO | -47.8
Oc1nc(-c2cnccn2)nc2c1CCN(Cc1ccccn1)C2 | 2.71
Cc1ncccc1C(=O)NC1(c2cccc(F)c2)CCOCC1 | 76.2
COC1COC2(CCN(Cc3ccc(Cl)cc3)CC2)C1 (stereo unspecified) | 19.5
Cn1ncc(C2CC(=O)NCc3nc4ccccn4c32)c1C1CC1 (stereo unspecified) | 17.6
O=C1CC(c2ccc(C(=O)O)cc2)c2cnn(Cc3ccco3)c2N1 (stereo unspecified) | -8.04
CCOCc1ccccc1NC(=O)NCC(C)(O)c1ccsc1 (stereo unspecified) | 11
O=C(COCC1CCCCO1)N1CCN(Cc2ccccc2F)C(=O)C1 (stereo unspecified) | 45.6
Cc1ccc(C(=O)N2CCC(n3cc(CO)nn3)CC2)cn1 | 55.9
Cc1cnn(CC2CN(CC(=O)N(C)Cc3ccccc3)CCO2)c1 (stereo unspecified) | 13.3
CC(=O)N1CCC(C)(c2cc[nH]n2)CC1 | 35
CCCC(=O)NC1CCCN(Cc2cccs2)C1 (stereo unspecified) | 7.24
CCc1n[nH]c(C(=O)N2CCCC3(CN(C)C(=O)O3)C2)c1C (stereo unspecified) | 45.2
CCN(Cc1cccc2c1OCO2)C(=O)Nc1ccncc1 | 46.5
O=C(NCC1CCN(Cc2cc3ccccc3[nH]2)C1)C1CCCCC1 (stereo unspecified) | 54.1
Fc1cccc(CN2C[C@@H]3CN(c4ncccn4)C[C@@H]3C2)c1 | 28.5
COCCNC(=O)[C@H]1CN(Cc2nccs2)C[C@H]2OCC[C@@H]12 | -3.19
Cc1n[nH]c(C)c1CCC(=O)N[C@@H]1CCC[C@@H](Oc2ccccc2)[C@@H]1O | -18.8
O=C(COc1ccc2c(c1)OCC2O)NCc1ccco1 (stereo unspecified) | 10.6
Cn1cc(CN2CC[C@@H]3[C@H]2CCC(=O)N3c2ccccc2)cn1 | -46.8
COc1ccc(CNCC2CCN(c3ccccc3OC)C2)cc1O (stereo unspecified) | -29.1
CC(C)C(=O)NCCc1nc(-c2ccncc2)n[nH]1 | 28.2

SMILES | INHIBITION [%]
O=S(=O)(NCC1COc2ccccc2C1)N1CCCCC1 (stereo unspecified) | -7.71
Cc1cc(C)c2c(N3CCN(CCN4CCOCC4)CC3)ncnc2n1 | 40.3
Cc1cccc(C)c1OCCNC(=O)CN1CCN(C)CC1C (stereo unspecified) | -17.7
CN1CCN(CC(NCc2ccc(F)c(F)c2)c2ccccc2)CC1 (stereo unspecified) | 8.31
Cc1nc(CNC(=O)NCC2(C)CCCc3ccccc32)no1 (stereo unspecified) | -21.9
O=C(Cc1ccccc1F)N1CCCCC1c1ccn2ccnc2n1 (stereo unspecified) | 51.5
CS(=O)(=O)c1cn[nH]c1C1CCCCN1C(=O)c1ccsc1 (stereo unspecified) | -69.5
COc1cc(C)c(C)cc1S(=O)(=O)N(C)CC(=O)Nc1ccon1 | 27.4
O=C1CC2(CCN(Cc3ccoc3)CC2)CN1Cc1cc(F)cc(F)c1 | 73.4
CN1CCN(C(=O)c2cc3sccc3n2Cc2ccccc2)CC1 | 11.7
CC(C)c1ocnc1C(=O)N1CCC(=O)Nc2cccnc21 | 4.13
O=C(c1ccco1)N(CC(F)(F)F)C1CCOCC1 | 61.3
Cn1cc(C2COC3(CCN(C(=O)c4cccn4C)CC3)C2)cn1 (stereo unspecified) | 36.9
c1cn(-c2cnc(C3CCCNC3)cn2)cn1 (stereo unspecified) | 24.4
CC(C)CN1CCc2[nH]cnc2C12CCN(C(=O)c1cnn(C)c1)CC2 | 51.8
CN(C)C(=O)CN1CCc2onc(-c3ccccc3F)c2C1 | -17.8
CC(=O)N1CCCC(c2cnc(-c3c(C)nn(C)c3C)cn2)C1 (stereo unspecified) | 47.8
Cc1ccc(C(CCNCCCN(C)C)C2CCOC(C)(C)C2)cc1 (stereo unspecified) | 32.3
CC(C)c1ccc(CC2(C)Cc3cc(CC(=O)O)ccc3O2)cc1 (stereo unspecified) | 20.85
CCc1nc(NCc2ccccn2)c2c(n1)c(C)nn2C | 42.1
CC(C)Nc1ncnc2c1CCN(c1cc(C(F)(F)F)ncn1)CC2 | 60.3
Cc1nnc(CN(C)CCc2nc(-c3cccc(Cl)c3)no2)n1C | 34.5

SMILES | INHIBITION [%]
Cn1cc(CNC2CCS(=O)(=O)C2)c(-c2cc3ccccc3o2)n1 (stereo unspecified) | 35
COc1cccc(CN(Cc2ccco2)Cc2cnc(C)n2C)c1 | 65.7
CS(=O)(=O)c1ccc(NCCC2CCCO2)c(S(C)(=O)=O)c1 (stereo unspecified) | 15.2
CC(C)(C)c1n[nH]c(C2CN(C(=O)CCCn3cccn3)CCO2)n1 (stereo unspecified) | 17
Cc1cc(N2CCCCC2)nc(N(CCO)CCO)c1C#N | 31.8
O=C(CCC1CCCO1)NS(=O)(=O)c1ccc(Cl)cc1 (stereo unspecified) | -11.4
CCc1nc(C)c(C(=O)NCCN2CCCC2)s1 | -19.9
CCN(C)c1ncnc2c1CCN(Cc1ccc(F)cc1)CC2 | 22.5
CCCC1(CO)CCCN(C(=O)CN2CCN(CC)CC2)C1 (stereo unspecified) | 17.4
Cc1nccc(N2C[C@@H](CN3CCCC3)[C@@H](CO)C2)n1 | 13
Cc1cccc(CN2CCc3ncnc(-c4ccsc4)c3CC2)n1 | 53.2
CCc1nc(N)nc(NCCC(=O)N2CCCC2)c1C | 62.8
CC(C)Cc1noc(CN(C)C(=O)CCNC(=O)c2ccccc2F)n1 | 51.5
Cc1cc(Nc2cnccn2)nc(C2CCCN(CCO)C2)n1 (stereo unspecified) | 1.62
CC(C)NC(=O)N1CCN(c2ccc(Cl)nn2)C(=O)C1 | 37.5
Cc1ccc(CNC(=O)N(C)Cc2cnn(C)c2)s1 | 25.5
Cc1cc(OC(F)F)c(C(=O)N2CCC(CN(C)C)CC2)s1 | -9.44
CCNC(=O)[C@@H]1C[C@H](N)CN1C(=O)Cc1cc(C)ccc1C | -1.91
Cc1ccccc1S(=O)(=O)NC(=O)C1(c2ccccc2)CCC1 | 35.2
CN(Cc1cccc(F)c1)C(=O)CN1CCCC1CCc1ccccc1 (stereo unspecified) | 5.14
CCC(C)NC(=O)c1nn(C)c(NC(=O)c2ccccc2OC)c1F (stereo unspecified) | 19.3
CCOC(=O)CC(NC(=O)c1cn(Cc2ccccc2F)nn1)C(C)C (stereo unspecified) | 72.6

SMILES | INHIBITION [%]
CCn1ncc2c1C(COC)CN(c1ncc(F)cn1)C2 (stereo unspecified) | -7.24
CN(C)c1cc(C2CCCN(Cc3cnn(C)c3)C2)ccn1 (stereo unspecified) | 3.85
Cc1cccc(CN2CCOCC3(CCN(C4CCOCC4)C3)C2)n1 (stereo unspecified) | -34.9
O=C(NCCCO)c1cnc(-c2ccccc2)nc1O | 48.5
CCc1ncncc1C(=O)NC1CCc2nc(C)cn2C1 (stereo unspecified) | -53.5
CCN(CC)c1ncccc1CNCc1cc2ccccc2s1 | 5.91
O=C(c1cccnc1)N1Cc2[nH]nc(COCCO)c2C1 | 40.8
O=C(Cc1cccnc1)N1CCC2(CC1)CCN(C1CCOCC1)C2 | -3.19
Cc1nc(CN2CCCN(C(=O)COCC3CC3)CC2)cs1 | 43.2
CC(=O)Nc1cccc2c1ccn2CC(=O)Nc1n[nH]c(CC(C)C)n1 | 71.3
Cc1cc(CN2CCC3(CC2)CC(Nc2ncccn2)CO3)nn1C (stereo unspecified) | -0.813
CC(C)(C)CN[C@@H]1CO[C@H](CNC(=O)c2cccs2)[C@H]1O | -7.29
Cc1cncnc1C1CCN(C(=O)CN(C)C)CC1 | -15.1
Cc1nc(CNC(C)c2ccc(OCC(=O)NC3CC3)cc2)cs1 (stereo unspecified) | 33.7
CC(C)CN1CCNC(=O)C12CCN(C(=O)c1ccccn1)CC2 | 50.7
CCc1noc(C(C)N2CCN(CC)CC2)n1 (stereo unspecified) | -54.6
Cc1noc(NCc2cn(C)nc2-c2ccncc2)n1 | 19.4
Cc1n[nH]c(C)c1C1COCCN1C(=O)c1ccc2c(c1)CCO2 (stereo unspecified) | 32.125
Fc1cnc(N2CCO[C@H]3CN(CC4CCCC4)C[C@H]32)nc1 | -13.3
CC(C)c1nn(C)c(N2CCOCC2)c1CNCCC(=O)N(C)C | 24.95
COCCn1c(=O)n(C)c(=O)c2ccc(C3CCC(CN)CC3)nc21 (stereo unspecified) | 36.1
CCc1ccc(C(=O)N2CCN(CC(O)c3ccccc3)CC2)o1 (stereo unspecified) | 37.9

SMILES | INHIBITION [%]
Cc1nc(CN(C)C)cc(N2CCCC(COc3ccc(F)cc3)C2)n1 (stereo unspecified) | 79.5
CC(C)c1n[nH]c(C(=O)Nc2ccccn2)c1Br | 67.4
CCO[C@@H]1CC[C@H]2[C@H]1OCCN2C(=O)c1nn(C)c2ccccc12 | 22.6
O=S(=O)(NC[C@]12COC[C@H]1CN(c1ncc(F)cn1)C2)C1CC1 | -15.6
Cc1cccc(CN2CCCC2c2cncc(Nc3nncs3)n2)c1 (stereo unspecified) | 46.2
O=C(Cc1ccsc1)N1Cc2nc(CN3CCCCC3)oc2C1 | 31.5
O=C(c1ccn(COc2ccc(F)cc2)n1)N1CCCC1 | -28
O=C(c1cc(C2CC2)[nH]n1)N1CCN(Cc2ccc3c(c2)OCO3)CC1 | 9.54
Cc1ncsc1CCN(C)C(=O)CN1C(=O)OC[C@@H]1c1ccccc1 | 66.5
Cc1cc(N2CCOCC(Cc3ccc4[nH]ccc4c3)C2)ncn1 (stereo unspecified) | 67.7
Cc1ccc(C(=O)NS(=O)(=O)Cc2ccccc2)cc1S(C)(=O)=O | 1.98
O=C(c1cccc(OCc2cscn2)c1)N1CCOCC1 | 45.75
O=C1[C@H]2CN(Cc3ccoc3)C[C@H]2CN1Cc1ccncc1 | 45.1
O=S(=O)(NCCC(O)c1ccoc1)c1ccc(Cl)s1 (stereo unspecified) | -5.22
Cc1ccc(OCCC(=O)N2CCC(c3nncn3C)CC2)c(C)c1 | -17
COc1cc(CN2C[C@@H]3CNC(=O)[C@H](C)[C@@H]3C2)cc(OC)c1 | -24.5
Cc1ccc(CN2CCCC3(CCN(Cc4ccoc4)CC3)C2)cc1 | 82.8
Brc1ccc(-c2nnc(CN(Cc3cccs3)CC3CCCO3)o2)s1 (stereo unspecified) | 90.2
